The text below walks through data of PubChem BioAssay (Tox21).

Molecules are shown by their SMILES. Unmarked numbers belong to inactive results. Calls of active or inactive are those of the source. The call rests on the fitted dose curve; in most records, active means well fitted curve in the direction sought with a large enough effect in the repeat runs; inconclusive means weak or mixed curves; inactive means flat fitted curve, though single readings scatter.
On the % scale 0 is the no-effect control and ±100 the full control effect.

The nature of the assay: qHTS assay to test for compound auto fluorescence at 590 nm (red) in HepG2 cells (AID 720674). As to conditions: HepG2 autofluorescence, red 540/590 nm, 1 h; series mostly up to 91.3 µM. From the text: U.S. Tox21 Program National Center for Advancing Translational Sciences [NCATS] NIH Chemical Genomics Center [NCGC] U.S. Environmental Protection Agency [EPA] National Institutes of Environmental Health Sciences [NIEHS] National Toxicology Program [NTP] U.S. Food and Drug Administration [FDA] Tox21 Assay Overview: Compound auto fluorescence often interferes with screening of the compound library against various biological targets and signaling pathways. Some of these compounds may have fluorophoric properties. Such properties may interfere with the assay outputs resulting in false positives and/or negatives. To decrease such complications and ensure the compound activities are relevant in terms of biological response, the Tox21 10K compound library was screened for auto fluorescence. From the fluorophores used as reporter signals in our screening assays, the auto fluorescence equivalencies of compounds against three fluorophores have been evaluated: Triamterene, Fluorescein and Rose Bengal sodium for blue, green and red fluorescence, respectively. The fluorescence intensities were measured using Excitation/Emission wavelengths at 405/460nm, 485/535nm and 540/590nm for blue, green and red labels, respectively. This assay includes the red fluorescence data.
Tox21 Assay Protocol Summary: 2,000 HepG2 cells in 5 uL of culture medium (MEM containing 10% FBS) per well were dispensed into black wall/clear bottom 1536-well plates using a Multidrop Combi Dispenser (ThermoFisher Scientific, Waltham, MA). The assay plates were incubated overnight at 37 C to allow cell attachment to the well bottom, followed by the transfer of 23 nL compound or DMSO vehicle by a pintool work station (Kalypsys , San Diego, CA). After the assay plates were incubated for 1 hr at 37 C and 5% CO2, fluorescence intensities in the assay plates were measured by an Envision (PerkinElmer, Shelton, CT) plate reader using three labels for measuring blue, green and red fluorescence at […] 460, 535 and 590 nm respectively.
Turning to `Nc1ccccc1Cl`, the compound was classed as inactive.

For `O=CNC(N1CCN(C(NC=O)C(Cl)(Cl)Cl)CC1)C(Cl)(Cl)Cl` (stereo not given), the compound was called inactive.

Consider `CC(C=O)Cc1ccc2c(c1)OCO2` (stereo not given), for which the outcome was inactive.

Regarding `CC1(C(=O)Nc2ccc(O)c(Cl)c2Cl)CCCCC1`, the result was inactive.

For the compound `CCCCc1c(C)nc(NCC)[nH]c1=O`, the call was inactive.

On to `[As]#[In]`, for which the outcome was inactive.

In the case of `CCN(Cc1ccc(Cl)nc1)/C(=C/[N+](=O)[O-])NC`, the compound was classed as inactive.

With `COc1cc2c(cc1OC)[C@@]13CCN4CC5=CCO[C@H]6CC(=O)N2[C@H]1[C@H]6[C@H]5C[C@H]43`, the call was inactive.

On to `Cc1cc(C)c(C(=O)P(=O)(C(=O)c2c(C)cc(C)cc2C)c2ccccc2)c(C)c1`, for which the compound was classed as inactive.

`CC1(C)CON(Cc2ccccc2Cl)C1=O`: the outcome was inactive.

For the compound `C[C@@H]1CN(C2CCC(C#N)(c3ccc(F)cc3)CC2)CC[C@]1(C(=O)O)c1ccccc1` (stereo not given in full), the fluorescence, relative to Rose Bengal was -0.0454% [at 18.6 µM].

As to `CN1C(=S)CN=C(c2ccccc2)c2cc(Cl)ccc21`, the compound was classed as inactive.

For `COC(=O)c1ccccc1S(=O)(=O)NC(=O)N(C)c1nc(C)nc(OC)n1`, the compound was called inactive.

On to `CCOP(=O)(N=C1SCCS1)OCC`, for which the compound was classed as inactive.

With `O=C(CCCN1CCC(n2c(=O)[nH]c3ccccc32)CC1)c1ccc(F)cc1`, the fluorescence, relative to Rose Bengal is -0.608% [at 18.6 µM].

Take `C(CCOCC1CO1)COCC1CO1` (stereo not given): the result was inactive.

With `CC(CC(C#N)(c1ccccc1)c1ccccc1)N(C)C` (stereo not given), the call was inactive.

Turning to `CNCC(=O)c1ccc(O)c(O)c1`, the outcome was inactive.

On to `CC1(C)C(=O)NC(=O)NC1=O`, for which the outcome was inactive.

On to `O=P(O)(Oc1ccccc1)Oc1ccccc1`, for which the compound was called inactive.

With `CNNC`, the compound was classed as inactive.

`Cc1nc(N)nc(N)n1`: the result was inactive.

`CN1CCC(O)(c2ccc(F)cc2)C(C(=O)c2ccc(F)cc2)C1` (stereo not given): the result was inactive.

In the case of `N#CC(CCc1ccc(Cl)cc1)(Cn1cncn1)c1ccccc1` (stereo not given), the compound was called inactive.

`Nc1cc2c3c(c1)C(c1ccccc1)=N[C@@H](NC(=O)c1cccnc1)C(=O)N3CC2`: the compound was classed as inactive.

Consider `COc1cc(OC)nc(NC(=O)NS(=O)(=O)c2ncccc2C(=O)N(C)C)n1`, for which the compound was called inactive.

Take `CCOC(=O)N(C)C(=O)CSP(=S)(OCC)OCC`: the outcome was inactive.

As for `Nc1cc(Cl)ccc1O`, the outcome was inactive.

Consider `O=NN1CCCCC1`, for which the compound was classed as inactive.

As for `CN(N=O)C(N)=O`, the compound was classed as inactive.

For the compound `CCC#N`, the compound was classed as inactive.

Consider `O=[N+]([O-])c1ccc2c3c(cccc13)CC2`, for which the call was inactive.

Consider `COC(C)(C)C`, for which the outcome was inactive.

As for `CC(COc1ccc(Oc2ccccc2)cc1)Oc1ccccn1` (stereo not given), the outcome was inactive.

Consider `COc1cccc(C(=O)NN(C(=O)c2cc(C)cc(C)c2)C(C)(C)C)c1C`, for which the call was inactive.

For `CN(C)CCc1ccc(O)cc1`, the compound was called inactive.

As for `CC(Oc1ccc(Oc2ncc(C(F)(F)F)cc2Cl)cc1)C(=O)O` (stereo not given), the outcome was inactive.

`COc1cc(OC)nc(NC(=O)NS(=O)(=O)c2ncccc2OCC(F)(F)F)n1`: the compound was classed as inactive.

As for `COC(=O)C(c1ccccc1)C1CCCCN1` (stereo not given), the compound was called inactive.

With `O=C(O)c1cccc(Cl)c1`, the compound was classed as inactive.
